The record followed here is PubChem BioAssay AID1347418 (Sanford-Burnham Center for Chemical Genomics, 2020).

In all, about 1,300 compounds went through this assay and about 750 (58%) were called active. This is one part of the list.

The target in the experiment is Sulfhydryl oxidase 1 (Homo sapiens) (UniProt O00391). The experiment is described as follows: QSOX1 enzyme inhibitors, primary screen, biochemical, ROS-Glo H2O2 luminescence, HTS (AID 1347418). The note with it: recombinant QSOX1, ROS-Glo H2O2 luminescence; at 12.5 µM; active compounds read high; active = any value above zero.
Chain of Sulfhydryl oxidase 1 (Homo sapiens) (O00391 whole entry, looked up): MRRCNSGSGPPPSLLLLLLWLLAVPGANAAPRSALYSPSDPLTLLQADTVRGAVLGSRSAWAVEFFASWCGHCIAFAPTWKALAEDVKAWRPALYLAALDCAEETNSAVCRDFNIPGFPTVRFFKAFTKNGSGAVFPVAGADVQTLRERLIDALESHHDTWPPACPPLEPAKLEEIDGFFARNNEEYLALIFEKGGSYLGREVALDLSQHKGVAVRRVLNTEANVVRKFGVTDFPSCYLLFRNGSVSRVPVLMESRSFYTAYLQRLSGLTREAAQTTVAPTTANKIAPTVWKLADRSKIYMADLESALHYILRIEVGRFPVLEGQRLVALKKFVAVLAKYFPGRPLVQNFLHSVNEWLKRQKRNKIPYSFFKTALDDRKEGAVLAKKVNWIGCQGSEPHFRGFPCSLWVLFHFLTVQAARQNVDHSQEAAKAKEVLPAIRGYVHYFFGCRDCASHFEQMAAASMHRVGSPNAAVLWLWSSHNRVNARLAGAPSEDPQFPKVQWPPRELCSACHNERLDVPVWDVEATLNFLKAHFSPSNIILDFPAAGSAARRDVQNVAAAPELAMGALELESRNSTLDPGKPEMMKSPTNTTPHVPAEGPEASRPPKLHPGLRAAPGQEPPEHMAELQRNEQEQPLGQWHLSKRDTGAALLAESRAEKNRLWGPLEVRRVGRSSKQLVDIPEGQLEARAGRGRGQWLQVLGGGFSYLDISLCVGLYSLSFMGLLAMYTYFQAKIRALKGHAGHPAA
For `COC(=O)[C@H]1[C@H]2C[C@H]3c4[nH]c5ccccc5c4CCN3C[C@H]2CC[C@@H]1O`, the inhibition (commonly the relative decrease from the control value, in per cent) is 6.1% (active).
Turning to `CCN(CC)CCNC(=O)c1ccc(NC(C)=O)cc1`, the inhibition was 0.3% (active).
The result for `Nc1nnc(-c2cccc(Cl)c2Cl)c(N)n1` reads -3.6% (inactive); that for `NC(N)=NC(N)=Nc1ccccc1`, -4.7% (inactive).
The result for `CCC(=O)c1ccc2c(c1)N(CCCN(C)C)c1ccccc1S2` reads 20.9% (active).
The value for `Cc1ccc(N(CC2=NCCN2)c2cccc(O)c2)cc1` was 34.7% (active); that for `CC(=O)O[C@H]1Cc2ccccc2N(C(N)=O)c2ccccc21` was 0.3% (active).
`COC(=O)C(C)(N)Cc1ccc(O)cc1` (centres undefined): the inhibition is -0.8% (inactive).
The value for `Cn1ncc(S(=O)(=O)Cc2ccccc2)c(Br)c1=O` was -5.4% (inactive); that for `COc1ccc([C@@H]2Sc3ccccc3N(CCN(C)C)C(=O)[C@@H]2OC(C)=O)cc1` was -0.6% (inactive).
With `C[C@@]1(C2CCCC2)Cc2cc(OCC(=O)O)c(Cl)c(Cl)c2C1=O`, the inhibition was -4.6% (inactive).
Turning to `COc1ccc2[nH]cc(CCNC(C)=O)c2c1`, the inhibition was 5.6% (active).
The value for `O=C(O)CCCC[C@@H]1CCSS1` was -2.4% (inactive); that for `OC1(c2ccc(Cl)cc2)CCN(Cc2c[nH]c3ccccc23)CC1` was -1.5% (inactive); that for `O=C(c1ccccc1)c1ccc2n1CCC2C(=O)O` (centres undefined) was -5% (inactive).
In the case of `O=C1CCc2cc(OCCCCc3nnnn3C3CCCCC3)ccc2N1`, the inhibition was 1.5% (active).
Regarding `COc1ccc(CCN(C)CCc2ccc(OC)c(OC)c2)cc1OC`, the inhibition was -0.5% (inactive).
The value for `S=C(S)N1CCCC1` was 19.5% (active); that for `NC(N)=N[C@@H](CCC(=O)O)C(=O)O` was 0.9% (active); that for `C1CCc2nnnn2CC1` was -0.2% (inactive).
The result for `CC(=O)C(C)=O` reads 2.1% (active).
The result for `N#C/C(=C\c1ccc(O)c(O)c1)C(=O)Nc1ccccc1` reads 26.5% (active).
With `CCOC(=O)c1cnc2c(cnn2CC)c1NN=C(C)C`, the inhibition was 0.7% (active).
The result for `N[C@@H](CS(=O)O)C(=O)O` reads -2.6% (inactive); that for `COc1ccc(Cc2nccc3cc(OC)c(OC)cc23)cc1OC`, 3.3% (active).
The value for `O=C(/C=C/c1ccc(O)c(O)c1)OCCc1ccccc1` was 19.7% (active); that for `COc1cc(SC)ccc1C(=O)N1CCC(Cc2ccccc2)CC1` was 1.4% (active); that for `C[C@]12CC[C@@H]3c4ccc(O)cc4CC[C@H]3[C@@H]1CC[C@@H]2O` was 5.6% (active).
Consider `c1cc(CN2CCCCC2)cc(OCCCNc2nc3ccccc3s2)c1`, for which the inhibition is 3.8% (active).
Regarding `COc1ccc2cc([C@H](C)C(=O)O)ccc2c1`, the inhibition was -0.6% (inactive).
The result for `Nc1ncnc2c1ncn2[C@@H]1O[C@H](CO)[C@H](O)C1O` (some centres undefined) reads -0.5% (inactive).
As to `COc1cc2ncnc(Nc3cccc(Cl)c3)c2cc1OC`, the inhibition was -1.3% (inactive).
The value for `CN1CCc2cccc3c2C1Cc1ccc(O)c(O)c1-3` (centres undefined) was 17.1% (active); that for `O=NN(CCCl)C(=O)NCCCl` was -3.4% (inactive); that for `C#CCn1c(=O)c2c(ncn2C)n(C)c1=O` was -0.9% (inactive).
Turning to `C#CC(N)CCC(=O)O` (centres undefined), the inhibition was 5.9% (active).
In the case of `CCCCC/C=C\CC(O)/C=C/c1cccc(CC(O)CCCCO)n1` (centres undefined), the inhibition is -0.7% (inactive).
Consider `CSC(N)=NCCC[C@H](N)C(=O)O`, for which the inhibition was 1.7% (active).
The value for `COc1cc2c(cc1OC)C1CC(=O)C(CC(C)C)CN1CC2` (centres undefined) was 2.6% (active).
As for `Oc1ccc(C2CNCCc3c2cc(O)c(O)c3Cl)cc1` (centres undefined), the inhibition is 30% (active).
The result for `NC(=O)c1cn(Cc2c(F)cccc2F)nn1` reads 1.3% (active); that for `[N-]=[N+]=Nc1ccc(C(=O)CSC[C@H](NC(=O)CC[C@H](N)C(=O)O)C(=O)NCC(=O)O)cc1`, 6.8% (active).
The value for `CN1CCc2cc(Cl)c(O)cc2[C@@H](c2ccccc2)C1` was 10.2% (active); that for `Clc1ccc2nsnc2c1NC1=NCCN1` was 1.5% (active).
The result for `C[C@@H]1C(=O)NC2=Nc3cccc(Cl)c3CN21` reads -4.6% (inactive); that for `O=C(CCCN1CCC(O)(c2cccc(C(F)(F)F)c2)CC1)c1ccc(F)cc1`, -4.6% (inactive).
Consider `CCN(CC)CCOC(=O)C1(C2CCCCC2)CCCCC1`, for which the inhibition is -1.9% (inactive).
The result for `NCCS` reads 3.5% (active); that for `N=C(N)c1ccccc1`, -3.7% (inactive).
The result for `Clc1cccc(Cl)c1NC1=NCCN1` reads -1.9% (inactive); that for `COc1ccccc1N1CCN(CCN(C(=O)c2ccc(F)cc2)c2ccccn2)CC1`, 7.1% (active).
The value for `CN(CC[C@@H](Oc1ccc(C(F)(F)F)cc1)c1ccccc1)CC(=O)O` was 6.8% (active).
With `CN1CCc2ccccc2Cc2[nH]c3ccccc3c2CC1`, the inhibition is 6.3% (active).
As to `CN(C)CCC=C1c2ccccc2C=Cc2ccccc21`, the inhibition is 1% (active).
The result for `CC(=O)/C=C1\C(=O)N(C)c2ccccc21` reads 7.8% (active).
The result for `C=C1C(=O)O[C@@H]2[C@H]3O[C@]3(C)CCC=C(C)CC[C@@H]12` reads 0.5% (active); that for `CC(=O)O[C@H]1CC2(C)[C@@H](C[C@@H](O)[C@H]3[C@@]4(C)CC[C@@H](O)[C@@H](C)[C@@H]4CC[C@@]32C)/C1=C(/CCC=C(C)C)C(=O)O` (some centres undefined), 2.7% (active).
The value for `C[C@@H](O)[C@H]1C(=O)N2C(C(=O)O)=C(SCCN=CN)C[C@H]12` was -5.2% (inactive); that for `COc1ccc(C(=O)NCc2cccnc2)cc1C(=O)NCc1cccnc1` was -2.9% (inactive).
